Out of some 6,200 compounds screened, about 2,900 (47%) were called active. Rule as the data show it: active = inhibition above about 50%; inactive = the rest. The set was probably picked from earlier hits. The list shows a part of the results.

This assay is described as follows: Mycobacterium tuberculosis growth inhibition, primary screen (AID 1259343). The following applies: inhibition: at 10 µM, active compounds read high; outcome: 10 uM.
For the compound `Cc1ccc(Cl)cc1NC(=O)CN1CCc2ccccc2C1`, the inhibition was 91.4% (active).

`CCC(CNC(=O)/C=C/c1sccc1C)c1ccccc1` (stereo not drawn): the inhibition is 28.2% (inactive).

As to `CC(C)Oc1ccc(CCNC(=O)c2cc(COc3ccc(F)c(F)c3)on2)cc1`, the inhibition result is “inactive”.

`COc1ccccc1OS(=O)(=O)CCS(=O)(=O)c1ccc(Cl)cc1`: the inhibition is 33.8% (inactive).

As for `CCc1ccc(CCOc2ccc(CC3SC(=O)NC3=O)cc2)nc1` (stereo not drawn), the inhibition was 38.2% (inactive).

Turning to `CCCc1cc(=O)[nH]c(-n2nc(C)cc2NC(=O)c2cc(OCC)c(OCC)c(OCC)c2)n1`, the inhibition was 100% (active).

Consider `S=c1[nH]nc(-c2cc(-c3cccs3)nc3ccccc23)o1`, for which the inhibition entry was “inactive”.

`N#CC1(NC(=O)c2cnc(-c3ccc4c(c3)OCO4)s2)CCCC1`: the inhibition was 86.4% (active).

For `c1cnc(Sc2ccc3ccccc3c2)nc1`, the inhibition was 32.8% (inactive).

On to `C=CCN(Cc1ccccc1)C(=O)c1cnn2c1[nH]c(=O)c1ccccc12`, for which the inhibition was 79.8% (active).

Regarding `COc1ccc(-c2nc(CN(C)Cc3ccc4nsnc4c3)c(C)o2)c(C)c1C`, the inhibition was 12.7% (inactive).

In the case of `O=C(Oc1ccc2ccccc2c1)c1cccs1`, the inhibition is 86.7% (active).

On to `COc1cccc(CC(=O)N2CCOC(COc3ccc(Cl)c(C)c3)C2)c1` (stereo not drawn), for which the inhibition is 4.53% (inactive).

`O=C(Nc1cccc([N+](=O)[O-])c1)C1COc2ccccc2O1` (stereo not drawn): the inhibition was 97.2% (active).

`CN(CCOc1ccccc1)C(=O)c1cc(COc2c(F)cccc2F)on1`: the inhibition is 84.2% (active).

In the case of `O=C(COn1nnc2ccc(C(F)(F)F)cc21)NC12CC3CC(CC(C3)C1)C2`, the inhibition was 21.7% (inactive).

Consider `COc1ccc(-n2nnc3c(SCc4cccc(F)c4)ncnc32)cc1`, for which the inhibition is 88.2% (active).

On to `Cc1ccc(CN(C)c2ccc(C(=O)O)cc2)cc1`, for which the inhibition is 51.7% (active).

Consider `COC(=O)c1ccc(Cn2ncc(Cl)c(Cl)c2=O)o1`, for which the inhibition was 75.5% (active).

Regarding `NC(=O)c1ccn(-c2cccc(Br)c2)n1`, the inhibition was 10.3% (inactive).

`O=C(Nc1ccc(-c2cnc(C3CC3)o2)cc1)C1CCCC1`: the inhibition is -17.9% (inactive).

As to `COCCNC(=O)c1cc(-c2ccc(Cl)cc2)on1`, the inhibition was 60% (active).

Consider `N#Cc1cccc(CN2CCN3C(C(=O)Nc4ccc(-n5cccc5)cc4)=COC3=NC2=O)c1`, for which the inhibition was 29.2% (inactive).

On to `Cc1nc(-n2nc(C3CC3)cc2NC(=O)c2cccc(F)c2)[nH]c(=O)c1C`, for which the inhibition was 100% (active).

With `COc1cc(C=c2sc(=CC(=O)c3ccco3)[nH]c2=O)cc(Br)c1O`, the inhibition was 91.2% (active).

Turning to `Cc1sc2ncnc(NC3CCCCC3C)c2c1C` (stereo not drawn), the inhibition was 84.5% (active).

`c1nc(NC2CC3CC2C2CCCC32)c2sccc2n1` (stereo not drawn): the inhibition was 30.1% (inactive).

As for `c1cc2c3c(cccc3c1)/C(=N/OCC1CO1)C2` (stereo not drawn), the inhibition was 101% (active).

Turning to `CNC(=O)COc1ccc(-c2cccc(-n3cccn3)c2)cc1`, the inhibition is 54.7% (active).

In the case of `OCC1(CCOc2ccccc2)CCN(c2ncnc3sccc23)CC1`, the inhibition is 20.1% (inactive).

On to `CCCC(C)(C)NC(=O)c1nnn(-c2ccc(F)cc2)c1C`, for which the inhibition is 16.4% (inactive).

Consider `O=C(O)c1cnc(-c2ccc(C(F)(F)F)cc2)s1`, for which the inhibition is 60.4% (active).

As for `CC1CCN(C(=O)CSc2nnc(C(C)Oc3ccc(F)cc3)o2)CC1` (stereo not drawn), the inhibition is -37.3% (inactive).

With `O=C(c1cc(F)ccc1F)C1CCCN(Cc2cccc3cnccc23)C1` (stereo not drawn), the inhibition entry was “inactive”.

On to `O=C1OCC(CO)(CO)N=C1NNc1ccc([N+](=O)[O-])cc1`, for which the inhibition is -25.1% (inactive).

As for `O=C(/C=C/c1ccc([N+](=O)[O-])s1)Nc1nnc(C2COc3ccccc3O2)o1` (stereo not drawn), the inhibition was 101% (active).

`COc1ccccc1N1CCC(CNc2cncc(Cl)n2)C1` (stereo not drawn): the inhibition is 85% (active).

Take `O=C(CCl)c1ccc(NC(=O)c2ccco2)cc1`: the inhibition is 44.1% (inactive).

`COc1ccc(-n2nnnc2SCc2ccc(C#N)cc2)cc1`: the inhibition was 82.8% (active).

As to `CC(c1ccccc1)N1CCN(c2ccc([N+](=O)[O-])cc2)CC1` (stereo not drawn), the inhibition was 56.5% (active).

As to `O=C(Nc1ncc(-c2ccccc2)s1)C1CSCCS1` (stereo not drawn), the inhibition is 95.8% (active).

For `Cc1ccc(C(=O)NCc2ccc(-c3ccc(O)cc3)cc2)o1`, the inhibition is 40.6% (inactive).

In the case of `CCN(CC)c1ncnc(N2CCC(c3ccccc3)CC2)c1N`, the inhibition is 56.1% (active).

Regarding `CC(C)C(=O)Nc1sc2c(c1-c1nc3ccccc3s1)CCN(C(C)C)C2`, the inhibition was 95.2% (active).

On to `Cc1cccc2c3c(ccc12)C1=C(C(=O)C3=O)C(C)CO1` (stereo not drawn), for which the inhibition was 82.3% (active).

With `CCCc1cc(=O)[nH]c(-n2nc(C)cc2NC(=O)c2ccc(OCC)cc2)n1`, the inhibition is 100% (active).

As to `CCCCN(C)S(=O)(=O)c1ccc(NC(=O)c2ccc(OC)nc2)cc1`, the inhibition was 88% (active).

Take `O=C(CNc1ccc2c(c1)OC(F)(F)O2)N1CCc2sccc2C1`: the inhibition was -40% (inactive).

Regarding `CCCc1cc(=O)[nH]c(-n2nc(C)cc2NC(=O)CC)n1`, the inhibition is 100% (active).

Turning to `N#Cc1cccc(NC(=O)NCc2cc(F)cc(F)c2)c1`, the inhibition is -9.78% (inactive).

`CN=c1scc(-c2ccc(OC)cc2)n1N=Cc1cc(Br)c(O)c(OC)c1`: the inhibition was 97.6% (active).

For `O=C(COc1ccc2ccccc2c1)N1CCC(Nc2ccccc2)CC1`, the inhibition was 3.84% (inactive).

With `O=C1c2ccccc2C(=O)c2c1ccc(O)c2O`, the inhibition was 101% (active).

`NC(=O)c1ccc(OCc2cc(Cl)c3c(c2)OCO3)cc1`: the inhibition was 35.7% (inactive).

On to `C=CCNc1nc(-c2cc(F)ccc2F)cs1`, for which the inhibition was 45.9% (inactive).

For `COC(=O)c1ccc2c(c1)S(=O)(=O)N(C1CCCCC1C)C2=O` (stereo not drawn), the inhibition was 81.4% (active).

`OCn1nc(-c2ccc(Cl)cc2Cl)oc1=S`: the inhibition is 75.9% (active).

`Nc1c([N+](=O)[O-])ccc2c1=[N+]([O-])C1(CCCCC1)[N+]=2[O-]`: the inhibition was 101% (active).

As to `CCC(C(=O)Nc1cc(C2CC2)nn1-c1nc(C)cc(=O)[nH]1)c1ccccc1` (stereo not drawn), the inhibition is 100% (active).

For `OC(CN1CCOCC1)Cn1c2ccc(Br)cc2c2cc(Br)ccc21` (stereo not drawn), the inhibition is 86.8% (active).

As to `O=C1CC(c2ccc(Br)s2)c2cnn(C3CCCC3)c2N1` (stereo not drawn), the inhibition was 31.2% (inactive).

With `CC(NC(=O)c1ccc(-c2ccccc2F)s1)C(=O)N1CCCCC1` (stereo not drawn), the inhibition was 18.5% (inactive).

On to `Cc1cccc(NC(=O)c2n[nH]c([N+](=O)[O-])c2Br)c1C`, for which the inhibition is 86.8% (active).

Consider `CC(C)(C)c1ncc(CNc2ccc(OCC(F)(F)F)nc2)s1`, for which the inhibition is 76.1% (active).

On to `O=C(O)c1cc(-c2ccc(Cl)c(Cl)c2)ns1`, for which the inhibition is 90% (active).

As to `Cc1ccc(-c2nc(CN3CCc4ccccc4C3)co2)c(C)c1`, the inhibition was 27.7% (inactive).

Take `CCOC(=O)c1c(C)nn(-c2ccc(C(=O)NC3CCC(C)CC3)cc2)c1C` (stereo not drawn): the inhibition was 38.6% (inactive).

Turning to `CC(C)C(NC(=O)C1=Cc2ccccc2OC1)c1cccs1` (stereo not drawn), the inhibition was 5.93% (inactive).

On to `S=c1[nH]nc(-c2ccc(Cl)cc2)o1`, for which the inhibition was 41.4% (inactive).

Regarding `Cc1ccc(CC(=O)C(C#N)c2nc3sc(C)c(C)c3c(=O)[nH]2)cc1` (stereo not drawn), the inhibition was 37.3% (inactive).

As for `COc1c(O)cc(O)cc1O`, the inhibition is 19.6% (inactive).

As for `O=C1CC(NC(=O)C(F)(F)F)=NN1c1ccccc1`, the inhibition was 70.9% (active).

With `CC(C)c1ccc(Nc2nccc3c2ncn3Cc2ccccc2)cc1`, the inhibition is 73% (active).

Consider `C=CCNC(=S)NN=Cc1ccc2c(c1)OCCO2`, for which the inhibition is 23.3% (inactive).

Turning to `COc1cccc(Cn2c(=O)c(C(=O)N3CCCC3)nn(-c3cc(C)cc(C)c3)c2=O)c1`, the inhibition was 3.71% (inactive).

Regarding `Brc1ccc(OCc2nnc(-c3cccs3)o2)cc1`, the inhibition was 42.8% (inactive).

Take `NC(=S)Nc1ccc(F)c(Cl)c1`: the inhibition is 4.04% (inactive).

Regarding `Cc1ccn2c(=O)nc(SCc3cccc(C(F)(F)F)c3)nc2c1`, the inhibition is 2.92% (inactive).

For `Fc1ccc(Cn2ncc3c2CN(c2nc4ccccc4s2)C3)cc1`, the inhibition is 32.9% (inactive).

As to `FC(F)(F)c1ccc(Nc2cnn(Cc3ccccc3)c2)nc1`, the inhibition was 58.1% (active).

As to `CC(=O)Nc1cccc(OCc2ccc(F)cc2)c1`, the inhibition was 92.5% (active).

Regarding `Cc1cc(C(=O)N(CCCN(C)C)c2nc3ccc(Cl)cc3s2)nn1C`, the inhibition is 30.6% (inactive).

Take `CC(C)CCNC(=O)c1ncc(Cl)c(Cl)c1Cl`: the inhibition is 81.3% (active).

`Cc1ccc(C)n1-c1ccsc1C(=O)NC1CCCC1`: the inhibition is 39.9% (inactive).

As for `c1ccc(-c2nc(-c3ccc4c(c3)OCO4)cs2)cc1`, the inhibition is -16.4% (inactive).

`COc1ccc2c(c1)CC(c1nc(Cc3ccc(F)cc3)no1)CO2` (stereo not drawn): the inhibition was 63.1% (active).

Take `CC1CC1C(=O)Nc1ccccc1N1CCc2ccccc2C1` (stereo not drawn): the inhibition was 81.4% (active).

With `Cc1cc(=O)[nH]c(-n2nc(C3CC3)cc2NC(=O)c2ccccc2)n1`, the inhibition is 100% (active).

Turning to `O=c1c(Oc2ccc(F)cc2)coc2cc(O)ccc12`, the inhibition is 103% (active).

Regarding `Cc1cc(C)c(S(=O)(=O)NC(C)c2ccccc2)c(C)c1` (stereo not drawn), the inhibition is 9.74% (inactive).

Take `CC(C)=CCC/C(C)=C/C(=O)NCc1ccccn1`: the inhibition is -13% (inactive).

`O=C(Nc1ccc(Oc2ccccc2F)cc1)C1CCN(C2Cc3ccccc3C2)CC1`: the inhibition is 91.6% (active).

With `O=S(CSc1nc(Br)ns1)c1nc(Br)ns1` (stereo not drawn), the inhibition was 102% (active).

Consider `CCc1c(C)nc(-n2nc(C)cc2NC(=O)c2cc(OC)cc(OC)c2)[nH]c1=O`, for which the inhibition was 101% (active).

In the case of `O=C(NCC1CCCC1)n1ccnc1`, the inhibition was 79.2% (active).

Regarding `CC(OC(=O)c1ccc(OCC2CCCO2)cc1)C(=O)Nc1nc(-c2ccc(F)c(F)c2)cs1` (stereo not drawn), the inhibition was 100% (active).

`Fc1ccc(C2CCCN2Cc2nc(-c3ccc4c(c3)OCO4)no2)cc1` (stereo not drawn): the inhibition was 62.2% (active).

Regarding `CN(C)c1c(Cl)cccc1NC(=O)c1cc(C2CC2)[nH]n1`, the inhibition was 19.5% (inactive).

As usually defined, the inhibition is the change of the read-out against control, counted positive when it falls.

Values taken from PubChem BioAssay AID1259343 (VanderVen Lab, College of Veterinary Medicine, Cornell …, 2017).
